Data reported in PubChem BioAssay.
Unmarked numbers belong to inactive results. How the calls were made is not given here.

Each compound was assayed on Aerobactin synthetase IucA (Klebsiella pneumoniae hvKP1) (assay: IucA enzyme inhibition, primary screen, biochemical, Spectrum library (AID 1346200;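 further: 100% = wells without compound and 0% = wells lacking enzyme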)). Settings: malachite green pyrophosphate, A620, at 8 µM, stronger effect = lower value.
COc1c(OC)c2occc2c2oc(=O)ccc12 showed an activity remaining of 122%. Compound CN1CCC(=C2c3ccccc3CCc3sccc32)CC1 has an activity remaining of 123%. With NC[C@H]1O[C@H](O[C@H]2C(O[C@@H]3O[C@H](CO)[C@@H](O)[C@H]3O)[C@@H](O)[C@H](N)C[C@@H]2N)[C@H](N)[C@@H](O)[C@@H]1O (stereo partly specified) the activity remaining was 123%. Work on C[C@@H]1O[C@@H](OC[C@H]2OC(Oc3c(-c4ccc(O)c(O)c4)oc4cc(O)cc(O)c4c3=O)[C@H](O)[C@@H](O)[C@@H]2O)[C@H](O)[C@H](O)[C@H]1O (stereo partly specified) yielded an activity remaining of 101%. CC(=O)Oc1cc(OC(C)=O)c2c(c1)O[C@H](c1ccc(OC(C)=O)c(OC(C)=O)c1)[C@@H](OC(C)=O)C2 showed an activity remaining of 98%. For CC(=O)OCC(=O)[C@@]1(O)[C@H](OC(C)=O)CC2C3CCC4=CC(=O)C=C[C@]4(C)[C@@]3(F)[C@@H](O)C[C@@]21C (stereo partly specified), the activity remaining was 120%. With CC(=O)Oc1cc2c(c(C)c1OC(C)=O)CC1OC13[C@@]2(C)CC[C@@]1(C)C2C[C@](C)(C(=O)O)CC[C@]2(C)CC[C@]31C (stereo partly specified) the activity remaining was 101%. For CC(C)=CCc1c(O)cc2occ(-c3ccc4c(c3)OCO4)c(=O)c2c1O, the activity remaining was 114%. CC(=O)Nc1ccc(O)cc1 gave an activity remaining of 90%. For COc1c2c(cc3occ(-c4ccc5c(c4)OCO5)c(=O)c13)OC(C)(C)C=C2, the activity remaining was 111%. Work on CCC[C@@H]1C[C@@H](C(=O)N[C@@H](C2O[C@H](SC)[C@H](O)[C@@H](O)[C@H]2O)[C@H](C)Cl)N(C)C1 (stereo partly specified) yielded an activity remaining of 77.4%.
